13 compounds from PubChem BioAssay (EPA / NIEHS) can be followed below.

A short description of experiment [1]: BSK_BT_PBMCCytotoxicity: PBMC Cytotoxicity Assessment in the BioMAP Diversity Plus: BT Assay (AID 2284225).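 Note: PBMC viability measured by Alamar Blue dye reduction fluorescence.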 Particulars: primary human B cells with PBMC. An outline of the steps:
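Primary human co-culture of B cells and PBMC, pre-dosed 1 h then activated with SEB and TSST-1. Cytotoxicity is taken from Alamar Blue dye reduction, added for 6 h at the end of a 90 h incubation.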

Read-out in experiment [2]: Secreted IgG (sIgG), gene 3500
Description: BSK_BT_sIgG: BioMAP Diversity Plus: BT Assay for Secreted IgG (sIgG) Biomarker Activity (AID 2284226). The conditions noted are these: primary human B cells with PBMC. An outline of the steps:
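Human B cell/PBMC co-culture; compound exposure 24 h; sIgG by ELISA; gain-of-signal fit vs DMSO baseline.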

A short description of experiment [3]: BSK_BT_Bcell_Proliferation: Viability Assessment in the BioMAP Diversity Plus: BT Assay for B cell Proliferation (AID 2284227). Particulars: primary human B cells with PBMC. An outline of the steps:
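Read-out is absorbance at 560 nm from sulforhodamine B staining of total protein, reflecting relative cell numbers in a human B cell and PBMC co-culture after 72 h of chemical exposure. Values were referenced to DMSO.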

Read-out in experiment [4]: Interleukin 6 (IL6), IL6 (gene 3569)
Briefly: BSK_BT_xIL6: BioMAP Diversity Plus: BT Assay for Interleukin 6 (IL6) Biomarker Activity (AID 2284228). The conditions noted are these: primary human B cells with PBMC. An outline of the steps: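 IL-6 secretion measured (Luminex xMAP) in human primary B cell + PBMC co-culture at 24 h of chemical exposure; DMSO served as negative control and activity baseline, with curves fitted for increase.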

Read-out in experiment [5]: Interleukin 17A (IL17A), IL17A (gene 3605)
Briefly: BSK_BT_xIL17A: BioMAP Diversity Plus: BT Assay for Interleukin 17A (IL17A) Biomarker Activity (AID 2284229). Particulars: primary human B cells with PBMC. An outline of the steps:
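Human primary B cells plus PBMC, treated 24 h with chemicals; supernatant IL-17A quantified on Luminex xMAP beads. Gain of signal over DMSO control scored as activity.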

Read-out in experiment [6]: Tumor necrosis factor (Homo sapiens) (UniProt P01375)
Briefly: BSK_BT_xTNFa: BioMAP Diversity Plus: BT Assay for Tumor necrosis factor alpha (TNF-alpha) Biomarker Activity (AID 2284230). Particulars: primary human B cells with PBMC. Put shortly:
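Human primary co-culture of B cells and peripheral blood mononuclear cells; TNF-alpha in supernatant, 24 h post-dose, Luminex multiplex; DMSO = baseline.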

Read-out in experiment [7]: Vascular cell adhesion molecule 1 (VCAM1), VCAM1 (gene 7412)
Briefly: BSK_MyoF_VCAM1: BioMAP Diversity Plus: MyoF Assay for Vascular cell adhesion molecule 1 (VCAM1) Biomarker Activity (AID 2284231). Particulars: primary human lung fibroblasts. An outline of the steps: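 VCAM-1 levels, lung fibroblasts, ELISA, 24 h exposure, increase scored relative to DMSO.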

Read-out in experiment [8]: Collagen I, COL1A1 (gene 1277)
Briefly: BSK_MyoF_CollagenI: BioMAP Diversity Plus: MyoF Assay for Collagen I Biomarker Activity (AID 2284238). The conditions noted are these: primary human lung fibroblasts. An outline of the steps:
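Measured by ELISA: Collagen I from human lung fibroblasts 24 h after compound addition, analysed for signal gain with DMSO as baseline; overt toxicity read from SRB staining of parallel cultures at the same time.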

Read-out in experiment [9]: Collagen III, COL3A1 (gene 1281)
Briefly: BSK_MyoF_CollagenIII: BioMAP Diversity Plus: MyoF Assay for Collagen III Biomarker Activity (AID 2284239). Particulars: primary human lung fibroblasts. Put shortly: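 Multiplexed cell assay in lung fibroblasts, harvested at 24 h post-dose. Collagen III detected by ELISA, with positive-direction fitting relative to DMSO vehicle.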

Experiment [10] is described as follows: CCTE_Mundy_HCI_hNP1_Casp3_7: CCTE's Caspase-Glo 3/7 Assay in human neuroprogenitor cells for Apoptosis, Mundy Lab (AID 2284240). An outline of the steps: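 Luminescent caspase-3/7 readout, 26.5 h post-dose, in human neural progenitor cells from WA09 embryonic stem cells. Cells grew 40–44 h at 37 °C, 5% CO2 before chemical addition. Activity analysed as signal increase over DMSO baseline.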

Experiment [11] in a line: CCTE_Mundy_HCI_hNP1_CellTiter: CCTE's Cell Titer-Glo 2 Assay in human neuroprogenitor cells for Viability, Mundy Lab (AID 2284241; active = hit-call score of the fitted dose curve at least 0.9, where 1 is the maximum). An outline of the steps: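 Viability read as luminescent ATP content (CellTiter-Glo, 30 min room temperature) twenty-four hours after dosing, relative to DMSO. Cells: WA09-derived hNP1 neuroprogenitors on poly-L-ornithine/laminin, plated 40 to 44 hours before chemical.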

Experiment [12] can be described thus: TAMU_HCS_1.5hr_SingleDonor1434_Cytotoxicity: Cytotoxicity Assessment using High-content Screening (HCS) Fluorescent Imaging for the Texas A&M University (TAMU) 1.5-hr Human Induced Pluripotent Stem Cell (iPSC)-derived Cardiotoxicity Assay (AID 2284234; active = hit-call score of the fitted dose curve at least 0.9, where 1 is the maximum). An outline of the steps:
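Nuclear counts from Hoechst 33342 imaging define cytotoxicity here, with EC10 (10% cell-count loss relative to DMSO) as point of departure. iPSC cardiomyocytes received 0.2-100 uM test chemical in 0.5% DMSO for 1.5 h at 37 C.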

Experiment [13] can be described thus: TAMU_PeakParms_SingleDonor1434_QT: Texas A&M University (TAMU) 1.5-hr Human Induced Pluripotent Stem Cell (iPSC)-derived Cardiomyocytes Calcium (Ca+2) Flux Assay for Cardiotoxicity: QT (decay-rise ratio) (AID 2284235; active = hit-call score of the fitted dose curve at least 0.9, where 1 is the maximum). Put shortly: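 Decay/rise ratio of calcium-flux fluorescence scored after 90 min exposure (37C) of donor 1434 iPSC cardiomyocytes to 0.2–100 uM (0.5% DMSO). Beat-cessation and severe-notch points removed; POD is EC05, a 5% rise over DMSO.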

Inconclusive results are not listed. The source made the active and inactive calls. Rule for the calls, unless noted: active = hit-call score of the fitted dose curve at least 0.9, where 1 is the maximum; inactive = score below 0.9.

Sequence of Tumor necrosis factor (Homo sapiens) (P01375 whole entry, looked up): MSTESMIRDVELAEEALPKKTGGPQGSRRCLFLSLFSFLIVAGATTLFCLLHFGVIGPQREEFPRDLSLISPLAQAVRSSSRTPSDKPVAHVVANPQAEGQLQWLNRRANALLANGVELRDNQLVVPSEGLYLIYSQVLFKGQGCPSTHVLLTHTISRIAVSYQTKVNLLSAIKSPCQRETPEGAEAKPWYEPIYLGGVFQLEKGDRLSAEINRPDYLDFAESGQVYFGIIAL

The term AC50 denotes the midpoint of the concentration-response curve, whichever way the signal moves. Consider `CCOP(=S)(S)OCC`, for which the result in [1], in [3], in [4], in experiment [5], in experiment [6] and in [7] was inactive. In addition, the result in experiment [8] and in [9] was inactive. Further, the AC50 in [2] is 4.15 µM (active).

Consider `O=S(=O)(F)C(F)(F)C(F)(F)C(F)(F)C(F)(F)C(F)(F)C(F)(F)C(F)(F)C(F)(F)F`, for which the outcome in experiment [1], in experiment [2], in experiment [3], in experiment [4], in [5] and in [6] was inactive. Moreover, the result in [7], in [8] and in [9] was inactive.

With `CCOP(=S)(OCC)SCS(=O)(=O)CC`, the outcome in experiment [1], in experiment [2], in experiment [3], in experiment [4], in experiment [5] and in experiment [6] was inactive. Also, the result in experiment [7], in experiment [8] and in experiment [9] was inactive.

Take `NC(=O)C(F)(F)C(F)(F)F`: the result in experiment [1], in experiment [2], in experiment [3], in experiment [4], in experiment [5] and in experiment [6] was inactive. Besides, the result in experiment [7], in experiment [8] and in [9] was inactive.

With `c1ccc2c(c1)sc1ccccc12`, the result in [1], in experiment [2], in experiment [3], in experiment [4], in experiment [5] and in experiment [6] was inactive. The outcome in experiment [7], in [8] and in experiment [9] was inactive.

For `N#Cc1cc([N+](=O)[O-])ccc1N`, the outcome in experiment [1], in experiment [2], in experiment [3], in experiment [4], in [5] and in [6] was inactive. Also, the result in experiment [7], in experiment [8] and in experiment [9] was inactive.

As to `O=C(O)C=CC(F)(C(F)(F)F)C(F)(F)F`, the result in experiment [1], in [2], in [3], in [4], in [5] and in [6] was inactive. The result in experiment [7], in [8], in experiment [9], in [10] and in experiment [11] was inactive.

`COC(=O)C(F)(F)C(F)(F)OC(F)(C(F)(F)F)C(F)(F)OC(F)=C(F)F` (centres undefined): the result in experiment [1], in experiment [2], in experiment [3], in experiment [4], in experiment [5] and in experiment [6] was inactive. The outcome in experiment [7], in experiment [8] and in [9] was inactive.

Turning to `COP(N)(=S)OC`, the result in experiment [1], in experiment [2], in [3], in experiment [4], in [5] and in experiment [6] was inactive. Further, the result in experiment [7], in experiment [8] and in [9] was inactive.

Consider `C=CC(=O)OCC(CC)(COC(=O)C=C)COC(=O)C=C`, for which the AC50 in experiment [1] is 2.98 µM (active); in [2], 0.516 µM (active); in experiment [3], 2.36 µM (active); in experiment [4] it was 1.46 µM (active); in experiment [5], 2.18 µM (active); in [6], 2.61 µM (active). Moreover, the AC50 was 2.5 µM (active) in experiment [7], 4.69 µM (active) in [8] and 4.87 µM (active) in experiment [9].

`c1cc2c3c(cccc3c1)CC2`: the outcome in experiment [12] and in experiment [13] was inactive.

In the case of `Cc1ccc2c(c1N)C(=O)c1ccccc1C2=O`, the result in experiment [1], in experiment [2], in experiment [3], in experiment [5], in experiment [7] and in experiment [8] was inactive. The values for the AC50 in experiment [4], in experiment [6] and in experiment [9] were 0.144 µM (active), 20 µM (active) and 1.43 µM (active), respectively.

Consider `O=P(Oc1ccccc1)(Oc1ccccc1)Oc1ccccc1`, for which the result in experiment [13] was inactive.
